# In PubChem BioAssay (NCATS):
# Results filed as inconclusive are left out. Where a call stands in place of a potency, no number is given. Calls of active or inactive are those of the source. Unless noted, calls come from the whole dose curve; as a rule, active = well fitted curve in the direction sought with a large enough effect; inconclusive = small, poorly fitted or top-dose-only effect, or another doubt; inactive = no such curve, though single readings can be large; an effect the other way counts as inactive or inconclusive.
# What was measured:
# [1] = Cytotoxicity counterscreen for NFkB agonists and antagonists (AID 624476);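 note: cells exposed to compound for 48 hours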; note: potency is the fitted concentration of half-maximal effect
# [2] = qHTS Assay for Identification of Small Molecule Agonists for NFkB Signaling Pathway. (AID 624478);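 note: compounds tested together with TNF alpha at its EC50 of 10 pM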
# How it was run: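 ME-180 cervical carcinoma, stable NFkB-RE beta-lactamase reporter; 1000 cells/well, overnight attachment; cpd + TNF alpha 10 pM final, 5 h 37 C; LiveBLAzer 2 h RT; FRET 460/530 nm, ex 405 nm.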
# [3] = Cell Proliferation Assay against the TMD8 Cell Line (AID 651645); details: TMD8 DLBCL cell line proliferation/viability; at 46.1 µM (top of the series) unless noted;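 note: cells exposed to compound for 48 h before reading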
# How it was run: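 Luminescent ATP read-out (CellTiter-Glo, 15 min RT) after 48 h compound exposure of log-growing TMD8 cells at 37C; percent activity scaled between DMSO as 100% and 9.2 uM bortezomib final as 0%.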
# [4] = Cell Proliferation Assay against the HBL1 Cell Line (AID 651646); details: HBL1 DLBCL cells; at 46.1 µM (top of the series) unless noted;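 note: cells exposed to compound for 48 h before reading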
# How it was run: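 Luminescent ATP read-out (CellTiter-Glo) after 48 h compound exposure of HBL1 cells at 37 °C; percent activity was scaled between DMSO as 100% and 9.2 uM bortezomib (final) as 0%.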
# [5] = qHTS Assay for Identification of Small Molecule Antagonists for NFkB Signaling Pathway. (AID 624479; calls by dose curve;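 note: pathway stimulated with TNF alpha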; note: potency is the fitted concentration of half-maximal effect)
# [6] = qHTS of Trypanosoma Brucei Inhibitors: LOPAC Validation (AID 624147)
# How it was run: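 Enzyme and substrate buffer are dispensed first and compound is pin-transferred. ADP at 130 uM final then starts the reaction, which runs 45 min at room temperature. Detection reagent is added for 10 min before luminescence is imaged.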
# [7] = HTS Assay for Allosteric Antagonists of the Human D2 Dopamine Receptor: Hit Validation in HTRF (AID 624455);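 note: stable D1 dopamine receptor cell line scored for blocking the D1 response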
# How it was run: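 First, antagonism was screened by calcium flux in a force-coupled, inducible Hek293 Trex D2 line challenged with EC80 dopamine. Hits then went into an HTRF assay in cells stably expressing D1, testing inhibition of the D1 response.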
# [8] = biological target: Glucagon-like peptide 1 receptor (Homo sapiens) (UniProt P43220); test: qHTS of GLP-1 Receptor Agonists: LOPAC Validation (AID 624148);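 note: luminescence from a luciferase reporter switched on by cAMP; higher luminescence signal means agonism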
# Glucagon-like peptide 1 receptor (Homo sapiens), sequence (P43220 whole entry, looked up): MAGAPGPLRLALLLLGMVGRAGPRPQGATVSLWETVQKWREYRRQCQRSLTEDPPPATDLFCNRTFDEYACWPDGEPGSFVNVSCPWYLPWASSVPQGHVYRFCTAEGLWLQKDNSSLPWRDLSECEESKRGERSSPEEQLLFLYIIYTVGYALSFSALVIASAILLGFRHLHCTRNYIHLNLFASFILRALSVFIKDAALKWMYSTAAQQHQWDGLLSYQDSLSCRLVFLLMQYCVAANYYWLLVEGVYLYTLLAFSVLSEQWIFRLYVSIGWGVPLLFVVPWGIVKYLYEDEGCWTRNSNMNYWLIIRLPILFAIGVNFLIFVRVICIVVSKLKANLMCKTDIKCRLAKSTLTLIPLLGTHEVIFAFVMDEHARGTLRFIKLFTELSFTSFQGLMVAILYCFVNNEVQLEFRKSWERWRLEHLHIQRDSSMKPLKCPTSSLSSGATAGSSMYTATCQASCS
# How it was run: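 Agonism scored as increased luciferase luminescence driven by cAMP in HEK293 clones carrying GLP-1R. Cells settled 12 hours, received compound for 4-6 hr at 37 deg C, 5% CO2, and were read after 12 min detection reagent at RT.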
# [9] = qHTS of Nrf2 Activators: LOPAC Validation (AID 624149)
# How it was run: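 Luminescence read-out of ARE-luciferase activation: AREc32_Fluc cells treated with compounds for 24 hr at 37 deg C, then lysed with Steady-Glo for 30 min at room temperature before reading.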
# [10] = biological target: Tumor susceptibility gene 101 protein (Homo sapiens) (UniProt Q99816); test: qHTS Assay for Iinhibitors of HIV-1 Budding by Blocking the Interaction of PTAP/TSG101: Hit Validation (AID 651600); details: PTAP peptide/TSG101 UEV interaction, biochemical assay; note: potency is the fitted concentration of half-maximal effect; nearly all actives have a fitted effect of over 70% in size
# Tumor susceptibility gene 101 protein (Homo sapiens), sequence (Q99816 whole entry, looked up, the tested form may be a part): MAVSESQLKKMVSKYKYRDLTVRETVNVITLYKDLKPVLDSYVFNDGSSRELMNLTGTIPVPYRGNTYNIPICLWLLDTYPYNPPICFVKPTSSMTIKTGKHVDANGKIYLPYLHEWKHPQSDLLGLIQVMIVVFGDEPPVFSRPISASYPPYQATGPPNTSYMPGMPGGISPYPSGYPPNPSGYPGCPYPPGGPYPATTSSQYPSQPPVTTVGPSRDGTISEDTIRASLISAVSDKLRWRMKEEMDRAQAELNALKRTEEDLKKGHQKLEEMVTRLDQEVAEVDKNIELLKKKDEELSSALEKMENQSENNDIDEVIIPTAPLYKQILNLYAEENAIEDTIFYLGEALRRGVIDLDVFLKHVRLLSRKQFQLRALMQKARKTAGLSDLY
# How it was run: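 Tsg101 binding domain 10 uM + FITC-PTAP peptide 50 nM (final), 10 mM HEPES pH 7.5/0.15 M NaCl/0.01% Tween 20/3 mM EDTA/0.1 mM TCEP; 20 min RT; FP read, FITC filters.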
smiles,measurement,setting,value
CS(=O)(=O)CCNCc1ccc(-c2ccc3ncnc(Nc4ccc(OCc5cccc(F)c5)c(Cl)c4)c3c2)o1,Potency,[1],23.5 µM (active)
same,outcome,[2],inactive
same,viability (% of control),[3],0.834%
same,"viability, percent of control",[4],3.03%
CN(C)C(=N)N=C(N)N,Potency,[1],inactive
same,outcome,[2],inactive
same,Potency,[5],inactive
same,viability (% of control),[3],131%
same,"viability, percent of control",[4],125%
Cc1ccc(-c2cc(C(F)(F)F)nn2-c2ccc(S(N)(=O)=O)cc2)cc1,outcome,[2],inactive
same,Potency,[5],43.2 µM (active)
same,viability (% of control),[3],57.7% [at 92.2 µM]
same,"viability, percent of control",[4],6.48% [at 92.2 µM]
O=C(C1CCCCC1)N1CC(=O)N2CCc3ccccc3C2C1 (stereo unspecified),Potency,[6],inactive
same,Potency,[7],inactive
CC[N+](CC)(CC)CCOc1cccc(OCC[N+](CC)(CC)CC)c1OCC[N+](CC)(CC)CC,Potency,[8],inactive
same,outcome,[9],inactive
COc1nc(C)nc(Cl)c1NC1=NCCN1,Potency,[6],inactive
same,outcome,[9],inactive
same,Potency,[7],inactive
CN1CCN2c3ccccc3Cc3ccccc3C2C1 (stereo unspecified),Potency,[8],inactive
same,outcome,[9],inactive
O=C1Cc2cc(CCN3CCN(c4nsc5ccccc45)CC3)c(Cl)cc2N1,Potency,[6],inactive
same,outcome,[9],inactive
same,Potency,[7],inactive
Cc1cn([C@H]2C[C@H](N=[N+]=[N-])[C@@H](CO)O2)c(=O)[nH]c1=O,Potency,[6],inactive
same,outcome,[9],inactive
NCCc1cnc[nH]1,Potency,[6],inactive
same,outcome,[9],inactive
same,Potency,[7],inactive
CC[C@@]1(O)C(=O)OCc2c1cc1n(c2=O)Cc2cc3c(CN(C)C)c(O)ccc3nc2-1,Potency,[1],0.0235 µM (active)
same,outcome,[2],inactive
same,Potency,[5],5.95 µM (active)
same,Potency,[10],6.51 µM (active)
same,viability (% of control),[3],4.59%
same,"viability, percent of control",[4],33.6%
COc1ccc(CCN(C)CCCC(C#N)(c2ccc(OC)c(OC)c2)C(C)C)cc1OC (stereo unspecified),outcome,[9],inactive
same,Potency,[7],inactive
same,Potency,[1],inactive
same,outcome,[2],inactive
same,Potency,[5],inactive
